PubChem BioAssay (EPA / NIEHS)
Calls of active or inactive are those of the source. How the source made its calls: active means hit-call score of the fitted dose curve at least 0.9, where 1 is the maximum; inactive means score below 0.9.

What follows are compounds tested on Thyroid Hormone Responsive (THRSP), THRSP (gene 7069) (assay: LTEA_HepaRG_THRSP: Life Technologies and Expression Analysis (LTEA) Assay for Thyroid Hormone Responsive (THRSP) using HepaRG (AID 2283536)). Conditions: mRNA level, 48 h; actives raise or lower the signal.
In short: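 mRNA induction or loss relative to 0.5% DMSO vehicle was fitted bidirectionally across an eight-point curve whose highest exposure was 100 uM. Human HepaRG liver cells received chemicals in duplicate over 48 h before RNA extraction.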

Compound | AC50 | outcome
Cc1cc(CCN2CCN(c3nsc4ccccc34)CC2)cc2c1NC(=O)CC2(C)C | 82 µM (active) | –
c1ccc2c(c1)Cc1ccccc1-2 | – | inactive
COC(=O)CCCCC(=O)OC | – | inactive
C#C[C@]1(O)CC[C@H]2[C@@H]3CCC4=CC(=O)CC[C@@H]4[C@H]3CC[C@@]21C | 0.0729 µM (active) | –
CC(=O)NC1(c2cccc(F)c2)CCN(CC[C@@]2(c3ccc(Cl)c(Cl)c3)CN(c3ccccc3)C(=O)CO2)CC1 | 20.5 µM (active) | –
CC(O)CO (stereo not given) | – | inactive
COCC(C)OCC(C)O (stereo not given) | – | inactive
CC(=O)CC(C)(C)O | – | inactive
CC(C)(C)c1cc(C(C)(C)C)c(O)c(C(C)(C)C)c1 | 17.9 µM (active) | –
CN1CCC[C@H]1c1cccnc1 | – | inactive
CC(C)(C)CC(C)(C)c1ccc(O)c(-n2nc3ccccc3n2)c1 | 77.9 µM (active) | –
Nc1cccc2c(N)cccc12 | 10.9 µM (active) | –
CCC(=C(c1ccc(O)cc1)c1ccc(OCCN(C)C)cc1)c1ccccc1 | – | inactive
CC[C@H](C)[C@@H](C(=O)O)n1sc2ccccc2c1=O | – | inactive
OC1CCC(C2CCCCC2)CC1 (stereo not given) | – | inactive
O=[N+]([O-])c1ccc(O)cc1 | – | inactive
CCN(CC)CCNc1ccc(CNC=O)c2sc3ccc(OC)cc3c(=O)c12 | 12.8 µM (active) | –
O=C(OCCOCCOC(=O)c1ccccc1)c1ccccc1 | – | inactive
CCC(C)(C)C1CCC(O)CC1 (stereo not given) | – | inactive
CCCCCCCCOC(=O)CCCCCCCCC(=O)OCCCCCCCC | – | inactive
CC[C@H](c1ccc(O)cc1)[C@@H](CC)c1ccc(O)cc1 | – | inactive
CCCCCCCCC(=O)O | – | inactive
CCCCOCCO | – | inactive
Cc1cc(C)c(O)c(C)c1 | – | inactive
CCCOC(=O)c1ccc(O)cc1 | – | inactive
c1ccc2c(c1)ccc1ccccc12 | – | inactive
CC(C)(C)c1ccc(O)c(C(C)(C)C)c1 | – | inactive
NC(=O)N1C(=O)C(C(=O)c2cc(Cl)cs2)c2cc(F)c(Cl)cc21 (stereo not given) | 17.7 µM (active) | –
CCOC(=O)CC(O)(CC(=O)OCC)C(=O)OCC | – | inactive

These compounds were tested on Cellular tumor antigen p53 (Homo sapiens) (UniProt P04637) (assay: LTEA_HepaRG_TP53: Life Technologies and Expression Analysis (LTEA) Assay for Tumor Protein P53 (TP53) using HepaRG (AID 2283537)). Conditions: mRNA level, 48 h; actives raise or lower the signal.
Sequence of Cellular tumor antigen p53 (Homo sapiens) (P04637 whole entry, looked up): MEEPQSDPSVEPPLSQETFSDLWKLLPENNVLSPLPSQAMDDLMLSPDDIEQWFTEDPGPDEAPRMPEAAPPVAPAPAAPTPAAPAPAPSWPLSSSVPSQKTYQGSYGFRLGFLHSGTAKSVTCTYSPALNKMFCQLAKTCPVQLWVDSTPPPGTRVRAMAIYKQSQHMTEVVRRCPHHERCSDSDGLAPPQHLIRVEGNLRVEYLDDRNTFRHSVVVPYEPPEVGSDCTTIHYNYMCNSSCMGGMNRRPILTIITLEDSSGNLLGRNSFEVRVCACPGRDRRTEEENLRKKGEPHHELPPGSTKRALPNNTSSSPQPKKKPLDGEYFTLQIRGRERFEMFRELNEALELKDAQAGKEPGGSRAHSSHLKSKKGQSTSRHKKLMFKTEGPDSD
In short: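 Gain or loss of TP53 mRNA signal is scored relative to 0.5% DMSO after 48 h chemical treatment of HepaRG liver cells, tested in duplicate at eight half-log concentrations up to 100 uM.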

Compound | AC50 | outcome
Cc1cc(CCN2CCN(c3nsc4ccccc34)CC2)cc2c1NC(=O)CC2(C)C | 80.4 µM (active) | –
c1ccc2c(c1)Cc1ccccc1-2 | – | inactive
COC(=O)CCCCC(=O)OC | – | inactive
C#C[C@]1(O)CC[C@H]2[C@@H]3CCC4=CC(=O)CC[C@@H]4[C@H]3CC[C@@]21C | – | inactive
CC(=O)NC1(c2cccc(F)c2)CCN(CC[C@@]2(c3ccc(Cl)c(Cl)c3)CN(c3ccccc3)C(=O)CO2)CC1 | – | inactive
CC(O)CO (stereo not given) | – | inactive
COCC(C)OCC(C)O (stereo not given) | – | inactive
CC(=O)CC(C)(C)O | – | inactive
CC(C)(C)c1cc(C(C)(C)C)c(O)c(C(C)(C)C)c1 | – | inactive
CC(C)(C)CC(C)(C)c1ccc(O)c(-n2nc3ccccc3n2)c1 | – | inactive
Nc1cccc2c(N)cccc12 | – | inactive
CC[C@H](C)[C@@H](C(=O)O)n1sc2ccccc2c1=O | – | inactive
OC1CCC(C2CCCCC2)CC1 (stereo not given) | – | inactive
O=[N+]([O-])c1ccc(O)cc1 | – | inactive
CCN(CC)CCNc1ccc(CNC=O)c2sc3ccc(OC)cc3c(=O)c12 | 16.6 µM (active) | –
O=C(OCCOCCOC(=O)c1ccccc1)c1ccccc1 | – | inactive
CCC(C)(C)C1CCC(O)CC1 (stereo not given) | – | inactive
CCCCCCCCOC(=O)CCCCCCCCC(=O)OCCCCCCCC | – | inactive
CC[C@H](c1ccc(O)cc1)[C@@H](CC)c1ccc(O)cc1 | 80.1 µM (active) | –
CCCCCCCCC(=O)O | – | inactive
CCCCOCCO | – | inactive
Cc1cc(C)c(O)c(C)c1 | – | inactive
CCCOC(=O)c1ccc(O)cc1 | – | inactive
c1ccc2c(c1)ccc1ccccc12 | – | inactive
CC(C)(C)c1ccc(O)c(C(C)(C)C)c1 | – | inactive
NC(=O)N1C(=O)C(C(=O)c2cc(Cl)cs2)c2cc(F)c(Cl)cc21 (stereo not given) | 94.4 µM (active) | –
CCOC(=O)CC(O)(CC(=O)OCC)C(=O)OCC | – | inactive

Each compound was assayed on UDP glucuronosyltransferase (UGT1A1), UGT1A1 (gene 54658) (assay: LTEA_HepaRG_UGT1A1: Life Technologies and Expression Analysis (LTEA) Assay for UDP glucuronosyltransferase (UGT1A1) using HepaRG (AID 2283538)). Conditions: mRNA level, 48 h; actives raise or lower the signal.
In short: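 Differentiated human HepaRG cells in serum-free induction medium were exposed in duplicate for 48 h to eight half-log concentrations up to 100 uM in 0.5% DMSO. UGT1A1 mRNA was quantified by TaqMan qRT-PCR, normalized to ACTB, GAPDH and POLR2A, and fitted bidirectionally against DMSO.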

Compound | AC50 | outcome
Cc1cc(CCN2CCN(c3nsc4ccccc34)CC2)cc2c1NC(=O)CC2(C)C | 91.6 µM (active) | –
c1ccc2c(c1)Cc1ccccc1-2 | – | inactive
COC(=O)CCCCC(=O)OC | – | inactive
C#C[C@]1(O)CC[C@H]2[C@@H]3CCC4=CC(=O)CC[C@@H]4[C@H]3CC[C@@]21C | 2.19 µM (active) | –
CC(=O)NC1(c2cccc(F)c2)CCN(CC[C@@]2(c3ccc(Cl)c(Cl)c3)CN(c3ccccc3)C(=O)CO2)CC1 | 41.5 µM (active) | –
CC(O)CO (stereo not given) | – | inactive
COCC(C)OCC(C)O (stereo not given) | – | inactive
CC(=O)CC(C)(C)O | – | inactive
CC(C)(C)c1cc(C(C)(C)C)c(O)c(C(C)(C)C)c1 | 13.9 µM (active) | –
CN1CCC[C@H]1c1cccnc1 | – | inactive
CC(C)(C)CC(C)(C)c1ccc(O)c(-n2nc3ccccc3n2)c1 | 17.4 µM (active) | –
Nc1cccc2c(N)cccc12 | – | inactive
CCC(=C(c1ccc(O)cc1)c1ccc(OCCN(C)C)cc1)c1ccccc1 | – | inactive
CC[C@H](C)[C@@H](C(=O)O)n1sc2ccccc2c1=O | – | inactive
OC1CCC(C2CCCCC2)CC1 (stereo not given) | – | inactive
O=[N+]([O-])c1ccc(O)cc1 | – | inactive
CCN(CC)CCNc1ccc(CNC=O)c2sc3ccc(OC)cc3c(=O)c12 | 44 µM (active) | –
O=C(OCCOCCOC(=O)c1ccccc1)c1ccccc1 | – | inactive
CCC(C)(C)C1CCC(O)CC1 (stereo not given) | – | inactive
CCCCCCCCOC(=O)CCCCCCCCC(=O)OCCCCCCCC | – | inactive
CC[C@H](c1ccc(O)cc1)[C@@H](CC)c1ccc(O)cc1 | 83.3 µM (active) | –
CCCCCCCCC(=O)O | – | inactive
CCCCOCCO | – | inactive
Cc1cc(C)c(O)c(C)c1 | 8.27 µM (active) | –
CCCOC(=O)c1ccc(O)cc1 | – | inactive
c1ccc2c(c1)ccc1ccccc12 | 7.77 µM (active) | –
CC(C)(C)c1ccc(O)c(C(C)(C)C)c1 | – | inactive
NC(=O)N1C(=O)C(C(=O)c2cc(Cl)cs2)c2cc(F)c(Cl)cc21 (stereo not given) | 38.7 µM (active) | –
CCOC(=O)CC(O)(CC(=O)OCC)C(=O)OCC | – | inactive
